Bioassay records as filed in PubChem.
ERG Ets-DNA blk = qHTS for Small Molecule Inhibitors of the ERG Ets/DNA interaction. Transcriptional regulator ERG (Homo sapiens), P11308. fluorescence polarization, His-ERG Ets domain / labelled DNA. Potency, µM (series often up to 76.9 µM), hits mostly inhibitors. 370,000 tested, 0.028% active. AID 624246, 2012; active = well fitted inhibition curve with a large enough effect in the polarisation, with a control signal flat; inconclusive = small, poorly fitted or top-dose-only effect, or effect the other way, or a change in a side signal; inactive = no such curve, though single readings can be large or run the other way; the % refers to the polarisation;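 also: polarization taken with two DNA probes labelled with fluorescein and Texas red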
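His-tagged ERG Ets domain (1 uM in the protein solution; 300mM KCl, 50mM Tris-HCl, 1mM EDTA, 1mM DTT, pH 7.5) received compound, then a probe mix of 5 nM fluorescein-DNA and 100nM Texas-615-DNA. Fluorescence polarization was read for both dyes.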
Mm-Cpn inhibitor = Inhibitors of TCP-1 ring complex (TRiC) of Methanococcus maripaludis (MmCpn): qHTS; purified Mm-Cpn ATPase, ADP Transcreener TR-FRET; 330,000 tested, 0.031% active; Potency, µM (highest dose often 76.9 µM), usual class: inhibitors; Chaperonin Mm-Cpn (Methanococcus maripaludis); AID 504842, 2011; also: nearly all actives have a fitted effect of over 80% in size
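Eu-cryptate anti-ADP/ADP-d2 competition gives a ratio inversely related to ADP. Enzyme at 25 nM was pre-exposed to compound for 10 min, then given 10 uM ATP for 30 min, 37°C throughout.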
Apoferritin bind = qHTS Assay for Identification of Novel General Anesthetics | Ferritin light chain (Equus caballus), P02791 | apoferritin/1-aminoanthracene competitive binding, fluorescence | Potency, µM (doses to about 77.5 µM), hits mostly inhibitors | 350,000 tested, 0.074% active | AID 485281, 2010; also: nearly all actives have a fitted effect of over 20% in size
Target sequence (P02791 2-175 limits assumed): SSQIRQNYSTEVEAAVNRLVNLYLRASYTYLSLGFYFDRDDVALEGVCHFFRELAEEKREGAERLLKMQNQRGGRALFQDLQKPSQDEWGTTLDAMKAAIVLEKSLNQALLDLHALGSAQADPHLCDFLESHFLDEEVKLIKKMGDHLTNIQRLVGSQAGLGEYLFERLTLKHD
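Steps: apoferritin (10 uM) was premixed with half-saturated 1-AMA in PBS, compounds were pin-transferred, plates stood 10 min at room temperature, fluorescence was read at 380/535 nm, and curves were fitted with a Hill equation.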
CCT chaperon mod = High-Throughput Screening for Modulators of Cytosolic Chaperonin Activity; purified chaperonin ATPase assay, HTRF ADP detection, 30 min; activity change, % (no concentration beside the values), hits read low; 360,000 tested, 0.3% active; AID 651819, 2012; in the data active = activity change below about -30%
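Nucleotide hydrolysis assay: TRiC at 20–40 nM final (set by batch activity) with 10 uM ATP, 30 min at 37 °C, in presence of 76 uM compound. Detection by competitive ADP HTRF, 30 min ambient.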
Large screens that a line does not name were inactive. Compounds with a hit are over-represented: about 0.39% of the library has one in this group of screens. Unless noted, calls follow the shape of the dose curve; as a rule, active = well fitted curve in the direction sought with a large enough effect; inconclusive = small, poorly fitted or top-dose-only effect, or another doubt; inactive = no such curve, though single readings can be large; an effect the other way counts as inactive or inconclusive.

CCN(CC)CCCn1c(-c2ccccc2)nc2c(N3CCOCC3)nc(C)nc21	none (no result: ERG Ets-DNA blk, Mm-Cpn inhibitor, CCT chaperon mod)
CCc1cccc(C)c1Nc1c(-c2ccc(SC)cc2)nc2sccn12	none (no result: Mm-Cpn inhibitor, CCT chaperon mod)
Oc1ccc(/C=N/n2c(COc3ccccc3)n[nH]c2=S)c(O)c1	none
c1coc(CN(Cc2cccs2)Cc2nnnn2C2CCCCC2)c1	none
O=C(NC1CCc2ccccc21)c1cc(COc2cncc(Cl)c2)on1 (configuration not stated)	Apoferritin bind 45µM
COc1ccc(-c2cc(=O)c3ccccc3o2)cc1	CCT chaperon mod -46
CN(CC1CCOCC1)C(=O)CC1C(=O)NCCN1Cc1ccc(Cl)c(F)c1 (configuration not stated)	CCT chaperon mod -42
CCOC(=O)c1c(N)n(-c2ccc(OCC)cc2)c2nc3ccccc3nc12	none (no result: Mm-Cpn inhibitor, CCT chaperon mod)
CC(=O)N1CCN(c2csc3ccc(Br)cc3c2=O)CC1	none (no result: Mm-Cpn inhibitor, CCT chaperon mod)
O=C(O)c1cc([N+](=O)[O-])ccc1Nc1ccccc1	none
CC1CCN(C(=O)c2cc3ccccc3o2)CC1	CCT chaperon mod -36
O=C(Nc1cccc(C(=O)N2CCCCC2)c1)C1CC1	CCT chaperon mod -48 (no result: Mm-Cpn inhibitor, Apoferritin bind)
O=C(NC1CCCC1)C(c1ccncc1)N(C(=O)c1ccco1)c1ccc(F)c(Cl)c1 (configuration not stated)	CCT chaperon mod -36
CCOc1ccccc1OCCn1nnc2ccccc21	none
Cc1ccc(N(CC(=O)Nc2ccc(-c3nc4ccc(C)cc4s3)cc2)S(C)(=O)=O)cc1	Mm-Cpn inhibitor inconclusive, CCT chaperon mod -40
CCOC(=O)Cn1c(=O)oc2cc(S(=O)(=O)N3CCN(c4cc(C)ccc4C)CC3)ccc21	none (no result: Mm-Cpn inhibitor, CCT chaperon mod)
Oc1ccccc1/C=N/n1c(COc2ccccc2)n[nH]c1=S	ERG Ets-DNA blk 28µM
COC(=O)CSc1nc2c(cnn2-c2ccc(F)cc2)c(=O)[nH]1	CCT chaperon mod -32
COc1ccc(NC(=O)C2CCN(c3cc(C)nc(-c4ccccc4)n3)CC2)cc1	CCT chaperon mod -64
O=C(NCC(c1ccco1)S(=O)(=O)c1cccs1)c1ccc(F)c(F)c1 (configuration not stated)	none (no result: Mm-Cpn inhibitor, CCT chaperon mod)
Nc1cc([N+](=O)[O-])ccc1Nc1ccccc1	Apoferritin bind 16µM
CCOC(=O)Cn1c(=O)cc(C)c2c(C)nn(-c3cccc(F)c3)c21	none (no result: Mm-Cpn inhibitor, CCT chaperon mod)
CCOc1cc(CNC(=O)c2ccccc2NC(=O)c2nsc3ccccc23)ccc1OC	none (no result: Mm-Cpn inhibitor, CCT chaperon mod)
O=C(CC1C(=O)NCCN1Cc1cccc(F)c1)NC1CCCCCC1 (configuration not stated)	Apoferritin bind inconclusive
Fc1cccc(CSc2ccc3nnc(-c4cccnc4)n3n2)c1	CCT chaperon mod -30
Cc1cccc(C(=O)N2CCNC(=O)C2CC(=O)Nc2ccc(F)cc2)c1 (configuration not stated)	none (no result: Mm-Cpn inhibitor, CCT chaperon mod)
COc1ccc2occ(C(=O)c3cccs3)c2c1	Apoferritin bind 25µM
COc1ccc(C2C(C(=O)Nc3cccnc3)=C(C)Nc3nc(-c4ccccc4)nn32)cc1OC (configuration not stated)	none (no result: Mm-Cpn inhibitor, CCT chaperon mod)
CCS(=O)(=O)c1ncc(Cl)c(C(=O)N2CCN(c3ccc(OC)cc3)CC2)n1	none (no result: Mm-Cpn inhibitor, CCT chaperon mod)
CCn1c(C)c(C)c2cc(C(=O)NCCN3CCOCC3)ccc21	CCT chaperon mod -40
CCOC(=O)N1CCc2c(sc3ncn(Cc4ccc(F)cc4)c(=O)c23)C1	none
Cc1oc(-c2ccc(C(=O)NCc3ccccc3)cc2)nc1CN1CCc2ccccc21	none (no result: Mm-Cpn inhibitor, CCT chaperon mod)
O=S(=O)(c1ccc(C(F)(F)F)cc1)N1CCCN(c2ccc(C(F)(F)F)cn2)CC1	CCT chaperon mod -34
Cc1cc(N2CCC(C(=O)Nc3ccc(F)cc3)CC2)nc(-c2ccccc2)n1	none
Cc1cccc(-c2nn(C(=S)Nc3ccccc3)cc2-c2ccnc3ccccc23)n1	none (no result: ERG Ets-DNA blk, Mm-Cpn inhibitor, CCT chaperon mod)
O=c1c2c3c(sc2ncn1Cc1ccc(F)cc1)CCC3	Apoferritin bind 25µM
CCCC12CN3CC(C)(CN(C1)C31C(=O)Nc3ccc(C)cc31)C2=O (configuration not stated)	none (no result: ERG Ets-DNA blk)
CCCCNCCCCOc1ccccc1	CCT chaperon mod -90
